# Only some compounds are listed: those with a hit (about 2.6% of all), similar ones and a draw of the others.
# Luminol counter = counter-screen for Nox1 inhibitors: inhibitors of luminol chemiluminescence; hit rate 0.4% among 16,000; AID 1823, 2009; HRP/luminol/H2O2 chemiluminescence counterscreen; inhibition, % at 6.7 µM; further: reference of the scale not given here
# Nox1 inhibitor = inhibitors of human NADPH oxidase 1 (Nox1); HT29 cells, luminol chemiluminescence ROS; Q9Y5S8; AID 1792, 2009; inhibition, % at 6.7 µM; hit rate 0.81% among 16,000
# OPRK1 antag MB = antagonists of human kappa opioid receptor OPRK1, Maybridge library. inhibition, % at 9 µM. AID 652031, 2013. hit rate 0.4% among 16,000. Kappa-type opioid receptor (Homo sapiens), P41145. OPRK1 cells, antagonist mode, fluorescence readout; in the data active means inhibition above about 50%
# PME-1 Maybr inh = inhibitors of human PME-1 in Maybridge library. Protein phosphatase methylesterase 1 (Homo sapiens), Q9Y570. recombinant PME-1, FP-Rh probe fluorescence polarization. inhibition, % at 9 µM. hit rate 0.5% among 16,000; in the data active means inhibition above about 30%
# TLR4 MyD88 blk = inhibitors of human TLR4-MyD88 binding; Toll-like receptor 4 (Homo sapiens), O00206; Cell-based TLR4-MyD88 binding inhibition assay; inhibition, % at 10 µM; hit rate 0.06% among 16,000; AID 811, 2007; in the data active means inhibition above about 45%
# Target sequence (O00206 whole entry, looked up): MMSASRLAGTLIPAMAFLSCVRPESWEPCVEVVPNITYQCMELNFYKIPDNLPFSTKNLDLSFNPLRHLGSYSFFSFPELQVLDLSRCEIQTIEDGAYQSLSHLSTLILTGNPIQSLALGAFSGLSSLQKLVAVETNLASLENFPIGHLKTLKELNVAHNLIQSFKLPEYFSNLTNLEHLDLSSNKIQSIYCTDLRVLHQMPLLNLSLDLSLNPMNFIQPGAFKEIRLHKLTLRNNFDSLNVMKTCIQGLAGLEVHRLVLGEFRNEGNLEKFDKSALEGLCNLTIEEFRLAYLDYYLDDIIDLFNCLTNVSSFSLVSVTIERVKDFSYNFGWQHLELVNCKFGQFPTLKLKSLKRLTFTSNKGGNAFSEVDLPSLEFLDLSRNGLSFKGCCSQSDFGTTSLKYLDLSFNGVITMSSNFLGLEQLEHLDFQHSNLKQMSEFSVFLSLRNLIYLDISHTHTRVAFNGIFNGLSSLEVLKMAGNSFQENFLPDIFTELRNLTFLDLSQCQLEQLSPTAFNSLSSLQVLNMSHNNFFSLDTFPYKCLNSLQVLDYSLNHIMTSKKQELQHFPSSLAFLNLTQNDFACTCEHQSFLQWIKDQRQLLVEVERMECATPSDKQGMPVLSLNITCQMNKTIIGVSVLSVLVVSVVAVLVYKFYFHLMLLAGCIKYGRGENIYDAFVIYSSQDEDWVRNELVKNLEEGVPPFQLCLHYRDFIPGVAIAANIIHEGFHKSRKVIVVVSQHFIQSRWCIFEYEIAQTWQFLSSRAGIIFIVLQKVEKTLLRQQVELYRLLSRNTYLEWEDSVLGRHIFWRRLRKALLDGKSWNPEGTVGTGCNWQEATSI
# NOTCH ag = agonists of NOTCH signaling. NOTCH signaling luciferase reporter cells, luminescence. activation, % at 2.5 µM. hit rate 0.4% among 15,000. AID 434982, 2010; in the data active means activation above about 2.2%
# The depositor's hits bear a star; . = no result given. Unless noted, no stated cut-off is given here; in the data, active means inhibition above about 75%; inactive means the rest.
SMILES,Luminol counter,Nox1 inhibitor,OPRK1 antag MB,PME-1 Maybr inh,TLR4 MyD88 blk,NOTCH ag
CCCCCCCCCCCC(=O)Nc1nccs1,2,-17,-14,-5,-18,0
CC(=O)Oc1cccc(OC(C)=O)c1[N+](=O)[O-],2,-45,11,-3,2,0
COc1cc(-c2n[nH]c(=S)n2C2CCCCC2)cc(OC)c1OC,87*,19,-5,2,-13,0
Nc1nnc(SCC(=O)c2ccc(F)cc2)s1,20,-19,6,0,-3,0
Cc1cc(-n2c(=S)[nH]c3sc(C)c(C)c3c2=O)n(-c2ccccc2)n1,0,-43,-11,2,1,0
COC(=O)c1cscc1OC(=O)c1ccc(C(F)(F)F)cc1,3,-118,5,-2,11,0
NC(=NC(=O)c1cccc(C(F)(F)F)c1)c1ccc(C(F)(F)F)cn1,-1,41,58*,0,-1,0
S=c1[nH]nc2c(-c3ccccc3)c(-c3ccccc3)c(-c3ccccc3)nn12,-2,5,11,0,-1,0
O=C1CS/C(=C/C(=O)c2cccs2)N1,4,7,13,0,4,0
COc1cc(C(=O)NN)c(-n2c(C)ccc2C)cc1OC,3,19,-10,4,-3,1
O=S(=O)(Nc1cc(C(F)(F)F)ccc1N1CCOCC1)c1cc(Cl)sc1Cl,-5,31,16,25,-10,0
CCOC(=O)c1cc(Sc2ccccc2NC(=O)c2cccs2)cc(C(=O)OCC)n1,1,-32,-9,-2,-13,0
CCOC(=O)[C@@H](N)CCSC,-3,15,52*,6,0,0
S=c1[nH]nc(-c2ccccc2Cl)n1C1CCCCC1,1,-3,-5,0,6,0
O=C(Oc1ccc([N+](=O)[O-])cc1C1SCCS1)c1ccc([N+](=O)[O-])o1,3,-25,-3,5,-3,-1
NS(=O)(=O)c1ccc(NNC(=O)c2c(F)cccc2Cl)cc1,3,81*,6,11,5,0
N#Cc1c(-c2ccncc2)[nH]c(=S)[nH]c1=O,8,-9,-2,1,7,-1
COC(=O)c1cnc(NNS(=O)(=O)c2ccc(Cl)cc2)nc1C(F)(F)F,19,98*,-9,3,-2,0
C=C(C)c1ccccc(=O)c1O,-2,-21,-12,3,0,4.9*
CS(=O)(=O)CS(=O)(=O)Oc1cccc(C(F)(F)F)c1,3,-56,-1,-3,8,0
COc1ccc(-c2n[nH]c(=S)n2-c2ccccc2Cl)cc1,13,-80,4,-2,9,-1
N/C(=N\NC(=O)c1cccc(C(F)(F)F)c1)c1cnccn1,1,-43,22,-4,2,0
COc1cc2ncnc(NNC(=O)c3cccs3)c2cc1OC,2,86*,13,18,-3,-1
O=C(COc1ccccc1OC(=O)c1ccc(Cl)cc1)NCc1ccccc1Cl,3,-43,-24,3,4,0
Nc1nc(NC2CCCCNC2=O)n[nH]1 (centres undefined),62,92*,13,8,6,0
SMILES,Luminol counter,Nox1 inhibitor,OPRK1 antag MB,PME-1 Maybr inh,TLR4 MyD88 blk,NOTCH ag
FC(F)(F)COc1ccc(OCC(F)(F)F)c(-c2csnn2)c1,-6,-18,0,0,1,0
COC(=O)C1=C(Nc2ccccc2NS(=O)(=O)c2ccc(OC)cc2)CSC1,29,49,-2,9,0,0
CCOC(=O)c1csc(N/N=C2\CCc3ccccc32)n1,4,42,-8,61*,-4,0
COc1ccc(/C(C#N)=C/c2cnc(-c3ccccc3)[nH]2)cc1,-4,0,-14,50*,-2,0
N#Cc1cc([N+](=O)[O-])ccc1Sc1nnc(N)s1,-2,-21,-2,-2,-7,0
Cc1nc(C(F)(F)F)c(C(=O)NNc2ncc(C(F)(F)F)cc2Cl)s1,6,85*,-5,-1,1,0
Cc1noc(C)c1C(=O)Nc1ccc(N2CCOCC2)nc1N1CCOCC1,4,78*,30,6,-1,0
COc1ccc(OC)c(S(=O)(=O)c2ccc([N+](=O)[O-])cc2Cl)c1,4,89*,-7,2,9,-1
O=C(Cc1ccc([N+](=O)[O-])cc1)Nc1nccs1,-2,0,-20,4,0,3.0*
CC1(C)CC(Nc2ccc(Nc3ccccc3)cc2)CC(C)(C)N1,4,103*,24,5,-1,0
CCOC(=O)/C(C#N)=C/Nc1ccccc1Cl,-6,12,-10,4,-3,0
Cc1[nH]c2ccccc2c1SCc1n[nH]c(=S)n1C,1,7,-99,34*,-7,0
CC(C)(C)c1cc2nc(C(F)(F)F)cc(NNC(=O)Nc3ccc(OC(F)(F)F)cc3)n2n1,7,88*,3,-106,-6,1
CC(=O)Nc1sc(=Nc2ccc(C)c(C)c2)n(C(C)=O)c1-c1ccc2c(c1)OCO2,4,29,-11,35*,5,-1
COc1ccc(C#N)c(C(=O)O)c1,-5,-23,-2,1,2,-1
COc1nc(NNC(=O)NS(=O)(=O)c2ccccc2Cl)nc(OC)n1,18,78*,-6,2,4,0
Cc1c(COS(=O)(=O)c2ccc(Cl)cc2Cl)sc2ccccc12,-5,-3,-10,2,-11,-1
COc1ccc(NC(=O)C(C(=O)Nc2ccc(OC)cc2OC)c2ccccc2)c(OC)c1,-5,-17,-8,1,0,-5
CC(C)NC(=O)NC1CCCCNC1=O (centres undefined),-1,-23,21,2,-3,0
N/C(=N\OC(=O)c1ccc(OCC(F)(F)F)nc1)c1cccc(Cl)c1,0,-35,5,1,-8,-1
O=C1c2cccc3c2N(CCC3)C(=O)C1(Cl)Cl,3,51,9,-3,-6,0
O=[N+]([O-])c1ccc(OCS(=O)(=O)c2ccc(F)cc2F)c(Cl)c1,-7,24,6,7,-4,0
Cc1nn(C)c2sc(C(=O)NCCc3ccccn3)cc12,-7,19,-16,7,-9,-1
CSc1sc(C2=NNC(O)(C(F)(F)F)C2)c2c1C(=O)CCC2(C)C (centres undefined),-6,32,12,36*,9,-2
O=C1Nc2ccccc2/C1=C/c1sccc1Oc1ccccc1,8,7,2,1,7,-1
O=S(=O)(NCc1ccccc1)c1cc(Br)c(Br)s1,-1,-26,10,74*,5,0
O=C(NNC(=O)c1ccccc1[N+](=O)[O-])c1cc2c(s1)-c1ccccc1CC2,18,3,5,4,-11,2.4*
O=[N+]([O-])c1cc(Cl)ccc1Sc1ccccc1NS(=O)(=O)c1ccc(F)cc1,5,8,-2,63*,3,0

# High-throughput results (PubChem)
